# Compound activity deposited in PubChem BioAssay by National Center for Advancing Translational Sciences (NCATS).
# An excerpt weighted towards active compounds, which were near 17% of everything screened.
# ATXN2 expr inh: inhibitors of ATXN2 expression; 360,000 tested, 0.72% active; HEK-293 ATXN2-luciferase reporter, luminescence, 24 h; AID 1745845; Potency, µM (doses to about 57 µM), for the others: at the top dose activity change, negative = inhibition, hits mostly inhibitors; further: on the % scale 0 is the no-effect control and ±100 the full control effect; nearly all actives have a fitted effect of over 55% in size
#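 qHTS (up to 57 uM final) was run with 24 h compound exposure of reporter cells at 37 °C. Each well was multiplexed: SteadyGlo luminescence measured ATXN2-luciferase expression after a fluorogenic Gly-Phe-AFC viability readout (25 uM final).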
# HepG2 tox: counter-screen for TGF-b inhibitors: cytotoxicity in HepG2 cells. HepG2 CAGA-GFP viability, ATP luminescence, 18 h. 410,000 tested, 0.76% active. Potency, µM (titrated, usually from 46.1 µM), for inactives: top-dose activity change, negative = cytotoxicity, hits mostly cytotoxic
#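 HepG2 CAGA-GFP cells (1000/well, DMEM with 1% FBS) received compound, then TGF-beta at 500 pg/mL final, and were incubated 18 hours at 37 degrees C. Viability was read by CellTiter-Glo luminescence. Media-only wells were set as complete cell-killing and DMSO as no toxicity.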
# TDP1 cell noCPT: qHTS for Inhibitors of human tyrosyl-DNA phosphodiesterase 1 (TDP1): qHTS in cells in absence of CPT; DT40 Tdp1-/- hTDP1 cells, no CPT, ATP luminescence, 48 h; Potency, µM (doses to about 46.2 µM), for inactives: top-dose activity change, negative = growth inhibition, most hits filed as inhibitors; 420,000 tested, 15% active; further: on the % scale 0 is the no-effect control and ±100 the full control effect; nearly all actives have a fitted effect of over 55% in size
#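 Growth of hTDP1-complemented DT40 Tdp1-knockout cells is measured by ATP luminescence after at least 48 hr compound exposure at 37 °C, with DMSO substituting for the 20 nM CPT used in the parallel screen.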
# DT40 TDP1 CPT: DT40-hTDP1 cell growth loss with CPT; chicken DT40 Tdp1-/-;hTDP1 cells + 20 nM CPT, ATP luminescence, 48 h; Potency, µM (titrated, usually from 46.2 µM), without a hit: at the top dose activity change, negative = growth inhibition, hits mostly inhibitors; 420,000 tested, 12% active; further: on the % scale 0 is the no-effect control and ±100 the full control effect; nearly all actives have a fitted effect of over 55% in size
#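 Chicken DT40 Tdp1-/- cells complemented with human TDP1, 400 cells/well, exposed to compounds plus 20 nM camptothecin for at least 48 h at 37 C; viability read as ATP content by CellTiter-Glo luminescence.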
# ATXN viability: cell viability loss in ATXN counter-screen | S2 cells (HEK-293 line with an ATXN2-luciferase reporter) viability, CellTiter-Fluor protease fluorescence, 24 h | Potency, µM (top dose mostly 56.7 µM), most hits filed as cytotoxic | 400,000 tested, 0.49% active | AID 651635; further: nearly all actives have a fitted effect of over 40% in size
# TGFb inhibitor: inhibitors of TGF-b signaling; 410,000 tested, 1.2% active; Potency, µM (doses to about 46.1 µM), for inactives: at the top dose activity, negative = inhibition, usual class: inhibitors; HepG2 CAGA-GFP TGF-b/SMAD3 reporter, GFP fluorescence, 18 h; TGF-beta stimulated, 500 pg/mL final; further: on the % scale 0 is the no-effect control and ±100 the full control effect; nearly all actives have a fitted effect of over 65% in size
#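 GFP signal (ex488/em500-530) from TGF-beta-stimulated HEPG2 CAGA-GFP cells, 500 pg/mL final, 18 h at 37 degrees C in DMEM plus 1% FBS, normalized to unstimulated and DMSO-stimulated controls.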
# * marks the source's active call; other numbers are inactive results; i = inactive; ? = inconclusive; / = no result given; ! = not confirmed by another sample; [ ] = dose if it differs, or a comment. The call rests on the fitted dose curve; in most records, active means well fitted curve in the direction sought with a large enough effect; inconclusive means small, poorly fitted or top-dose-only effect, or another doubt; inactive means no such curve, though single readings can be large; an effect the other way counts as inactive or inconclusive. Potency means the concentration at half of the fitted maximal effect.
SMILES,ATXN2 expr inh,HepG2 tox,TDP1 cell noCPT,DT40 TDP1 CPT,ATXN viability,TGFb inhibitor
Cn1nnc(NC(=S)NC(=O)c2cccc3c(Cl)cccc23)n1,16.4%,7.6%,11.7%,-3.9%,i,-10.6%
COc1ccc(CC(=O)Nc2cccc(C(=O)O)c2C)cc1,12.5%,9.2%,-3.2%,-7.8%,i,-10.4%
CC(C)CC(=O)NC(c1cccs1)c1ccc2cccnc2c1O (stereo unspecified),?,8.6%,0.581µM*,2.91µM*,i,?
COc1ccc(NC(=O)C(=O)NCCC2CCCCN2S(=O)(=O)c2cccs2)cc1 (stereo unspecified),?,5.0%,4.61µM*,3.66µM*,?,1.7%
N#C/C(=C\c1ccc(Br)cc1)c1nc(-c2cc3cc(Br)ccc3oc2=O)cs1,6.8%,9.5%,-2.4%,6.0%,i,-0.9%
COc1ccc(-c2ccc(C(=O)Nc3ccc(C(C)C)cc3)c3occc23)c(C)c1,-13.5%,-3.2%,16.4µM*,?,i,18.5%
Cc1cc(=O)n2nc(N3CCC(C(=O)NCCCOC(C)C)CC3)sc2n1,-3.0%,-0.2%,-6.5%,-26.5%,i,23.1%
COc1cc(NC(=O)c2ccc(S(=O)(=O)N(C)C)cc2)cc(OC)c1OC,3.5%,-3.7%,-12.7%,-12.4%,i,8.6%
CC1NC(=O)c2cccnc2-n2c1nc1ccccc1c2=O (stereo unspecified),-5.9%,2.4%,-7.1%,-0.3%,i,-4.4%
Cn1c(=O)c2c(nc(NCc3cccnc3)n2Cc2ccccc2Cl)n(C)c1=O,10.7%,-1.6%,?,?,i,7.3%
Cc1ccccc1C(=O)Nc1ccc2c(C#N)c3nc4ccccc4nc3n2c1,-0.4%,-3.9%,20.6µM*,20.6µM*,i,6.4%
COCCN(C(=O)COC(=O)/C=C/c1ccc(C(F)(F)F)cc1)c1c(N)n(Cc2ccccc2)c(=O)[nH]c1=O,-19.0%,-26.7%,20.6µM*,20.6µM*,i,-0.9%
COc1ccc(/C=N/NC(=O)C2C(=O)NCC2c2ccccc2)c(OC)c1 (stereo unspecified),-1.9%,-6.4%,-12.7%,-8.0%,i,6.2%
CC(Sc1nnc(Cc2ccc3c(c2)OCO3)o1)C(N)=O (stereo unspecified),2.1%,-4.1%,0.3%,3.2%,i,4.7%
COc1cc(C)c(C)cc1S(=O)(=O)Nc1cccc(-c2ccc(N3CCOCC3)nn2)c1,-9.5%,-15.7%,16.4µM*,?,?,?
CCCCC[C@@H](C)N1C[C@H](COCc2ccccc2)Oc2cc(N3CC[C@@H](N(C)C)C3)ccc2S1(=O)=O,?,/,20.6µM*,23.1µM*,25.1µM*,/
CCOC(=O)N1CCC(=C2c3ccc(Cl)cc3CCc3cccnc32)CC1,14.1µM*!,-22.3%,13µM*,20.6µM*,?,-27.0%
COc1ccc(NC(=O)N(C)C[C@H]2Oc3c(NC(=O)Nc4ccc(C(F)(F)F)cc4)cccc3C(=O)N([C@H](C)CO)C[C@@H]2C)cc1,?,-19.5%,13µM*,16.4µM*,?,?
CN(CC(=O)N1CCN(Cc2ccccc2)CC1)S(=O)(=O)c1cccc2nsnc12,-14.3%,-17.1%,?,-28.1%,i,10.7%
Cc1ccc(Cn2cc(S(=O)(=O)c3cccc(Cl)c3)c(=O)c3cc(F)c(N4CCOCC4)cc32)cc1,/,-1.4%,-3.9%,-13.3%,/,-0.9%
O=C(CSc1nc2nn(-c3ccccc3)c(=O)c-2c2n1CCCCC2)Nc1ccc(OC(F)F)cc1,6.6%,-8.3%,?,?,i,-2.4%
COc1ccc(CN2C[C@@H](CO)O[C@@H](n3cnc4c(NCCCO)ncnc43)C2)cc1,13.1%,-0.4%,-3.6%,-7.4%,i,16.1%
COc1ccccc1/C=N/OC(=O)c1ccc(C)cc1,-13.3%,2.1%,-15.7%,-4.6%,/,0.6%
FC(F)(F)c1cnc(NNC(=S)Nc2ccc(Cl)cc2)c(Cl)c1,?,-61.6%,13µM*,10.3µM*,?,2.82µM*
COc1ccc(C(=O)N2CC=C(c3ccccc3)CC2)cc1S(=O)(=O)N1CCOCC1,9.2%,5.7%,-17.8%,-1.7%,i,3.5%
SMILES,ATXN2 expr inh,HepG2 tox,TDP1 cell noCPT,DT40 TDP1 CPT,ATXN viability,TGFb inhibitor
C[C@H](NC(=O)C1CC(=O)N(c2ccc3c(c2)OCO3)C1)C(=O)NC1CCCCC1 (stereo partly specified),-8.3%,1.7%,?,?,i,7.7%
Cc1cccc(-c2nc3cc(NC(=O)Cc4ccc(Cl)cc4)ccc3o2)c1,-17.2%,5.9%,10.3µM*,16.4µM*,?,-1.8%
O=C(Nc1ccc(F)cc1F)c1ccc(-c2ccccc2)s1,35.0%,-12.7%,?,-17.4%,i,5.9%
CCC(C)NC(=O)Cn1cccc1C(=O)c1ccccc1 (stereo unspecified),-14.9%,-31.8%,-17.6%,-4.4%,i,9.9%
O=C(/C=C/c1c(Cl)cccc1Cl)NCc1ccco1,13.1%,8.0%,5.8µM*,?,i,4.6%
COCCN1C(=O)c2[nH]nc(-c3ccccc3O)c2C1c1ccc(Cl)c(Cl)c1 (stereo unspecified),/,-108.4%,9.2µM*,18.4µM*,/,?
COc1cccc(-c2cc(=O)c3ccc(OC)cc3o2)c1,/,/,-27.2%,?,/,/
O=C(NCCN1CCN(c2ccccc2)CC1)Nc1ccc(Cl)cc1,3.8%,-8.4%,-25.5%,-4.6%,i,-24.7%
CC(C)(CO)CNC(=O)CCc1nnc(-c2ccc(-c3ccccc3)cc2)o1,?,-11.8%,20.6µM*,?,i,0.7%
COc1ccc(NC(=O)CSc2nc3sc4c(c3c(=O)n2-c2ccc(OC)cc2)CCN(C)C4)cc1,/,-14.8%,?,-21.1%,i,-18.2%
COc1ccc(NC(=O)N2CCN(Cc3nc4ccc(C)cc4o3)CC2)cc1OC,3.2%,-6.8%,-7.3%,-14.4%,i,-1.1%
Cc1c(C)c2c(cc(C)c3c(-c4ccccc4)coc32)oc1=O,-3.3%,-0.9%,0.6%,-0.7%,i,-20.1%
CCOC(=O)c1c(S(=O)(=O)NCc2ccc(C)o2)c(C)n(C)c1C,/,-3.2%,-12.7%,?,i,-10.6%
COc1ccc(C(=O)C2CCCN(C(=O)c3csc(C(C)=O)c3)C2)c(C)c1 (stereo unspecified),-4.1%,-4.4%,-18.4%,?,i,-6.6%
COc1ccc(Nc2ncnc3scc(-c4ccc(OC)cc4)c23)cc1,-26.5%,-26.7%,4.61µM*,2.91µM*,i,?
